MITF act = increases MITF-driven TRPM1 promoter luciferase signal | SK-MEL-5 TRPM1-promoter luciferase, 24 h; % of positive control, neutral wells = 0 | activation, % at 12.5 µM | hit rate 0.75% among 300,000 | AID 588334;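 active = mean activation of at least 80% with every replicate also reaching 80%; inconclusive = mean reaches 80% but some replicate falls short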
NSD2 HMT inh = blocks human histone methyltransferase NSD2. NSD2 peptide methylation, AlphaScreen, 120 min. inhibition, % at 12.5 µM. hit rate 0.54% among 310,000. AID 743445
Wnt act = Wnt/beta-catenin pathway activation | hit rate 1.2% among 300,000 | Wnt/beta-catenin reporter cell assay, activator, plate reader | activation, % at 9.35 µM | AID 743398; in the data active = activation above about 30%, passing the limit was not always enough; inconclusive = no clear call, values can overlap the other calls
miR122 inh = inhibitors of miR-122 in Huh7 cells; Huh7 miR-122 Renilla luciferase sensor, 48 h; neutral wells = 0, positive control = 100; activation (reporter increase), % at 12.5 µM; hit rate 0.3% among 340,000; AID 602342;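 active = mean replicate activation score at least 90 and every replicate individually at or above 90; inconclusive = only one of the two criteria met; inactive = neither criterion met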;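 note: higher luciferase means less miR-122 activity so hits act as miR-122 inhibitors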
GSIS activator = GLuc luminescence reporter in INS-1E cells, primary screen for activators of glucose-dependent secretion of insulin; INS-1E GLuc reporter insulin secretion, 2-3 h; hit rate 0.61% among 370,000; AID 743287; activation, % at 16.6 µM;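 active = lowest replicate activation of at least 40%, so every replicate reaches that level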
Dyrk1A ADPGlo = blocks rat Dyrk1A kinase activity | ADP-Glo luminescence, NFATc1 peptide | inhibition, % at 12.5 µM | Q63470 | hit rate 0.43% among 310,000
A number is an active result; n = inactive; u = inconclusive; x = no result shown; ! = a repeat was not active. A selection: hits, their analogues and other compounds. The true share with any hit is near 2.4%. Cut-off read from the data, not from the text of the source, unless noted: active = inhibition above about 50%; inactive = the rest.

SMILES | MITF act | NSD2 HMT inh | Wnt act | miR122 inh | GSIS activator | Dyrk1A ADPGlo
CC(OC(=O)c1ccc(-n2cnnn2)cc1)C(=O)Nc1ccc(F)c(F)c1F (centres undefined) | n | n | n | n | n | x
CSc1ccc(/C=N/NC(=O)c2cc(O)cc(O)c2)cc1 | n | n | 35 | n | n | n
O=C(/C=C/c1ccccc1)CCN1CCOCC1 | x | n | n | n | 52 | n
COc1ccc(C2CC(C)(c3ccc(OC)cc3)Nc3ccccc3N2)cc1 (centres undefined) | x | n | 48.8 | n | x | n
COc1ccc(CCNC(=O)COC(=O)c2ccc(C)s2)cc1OC | n | n | n | x | 41.7 | n
Cc1ccc(NC(=O)c2c(C)noc2C)cc1 | n | n | x | n | n | n
Cc1ccccc1NC1=C/C(=N\S(=O)(=O)c2cccs2)c2ccccc2C1=O | x | n | n | n | x | n
O=C(c1cc2cc(F)ccc2[nH]1)N1CCc2ccccc21 | n | n | 42 | x | n | n
Nc1nnc(CC(=O)N/N=C/c2ccc(-c3cccc(C(=O)O)c3)o2)s1 | n | n | 37.8 | n | n | n
N/C(=N\OC(=O)COc1ccc(Br)cc1Cl)c1ccncc1 | 130.2 | n | 67.2 | x | n | n
Cc1c(C#N)c(N)nc2c3c(sc12)NC(=O)CC3c1ccc(F)cc1 (centres undefined) | n | n | n | n | n | n
CN(c1ncnc(N)c1[N+](=O)[O-])C1CCCCC1 | n | n | n | n | 41 | n
CCCCC(=O)Nc1ccc(Cl)cc1F | x | n | n | n | n | x
C[C@@H]1CN([C@@H](C)CO)C(=O)c2cccc(NC(=O)CCCCCC(=O)Nc3ccccc3N)c2O[C@H]1CN(C)C(=O)Nc1ccc(F)cc1 | x | x | x | x | n | x
CCOc1ccc(N/C=C/C(=O)c2ccc3ccccc3c2)c([N+](=O)[O-])c1 | n | n | n | n | x | n
O=C(O)c1ccc(-c2noc(-c3cccc(F)c3)n2)cc1 | n | x | 45 | x | n | n
COc1ccc(/C=N/NC(=O)Cn2cnc3ccccc3c2=O)cc1OC | n | n | n | n | 56.2 | n
CCCNC(=O)N(C)C[C@H]1Oc2ncc(C3=CCCCC3)cc2C(=O)N([C@@H](C)CO)C[C@H]1C | x | x | x | n | n | x
CO[C@H]1CN(C)C(=O)c2ccc(NC(=O)NC(C)C)cc2OC[C@H](C)N(CC2CC2)C[C@@H]1C | x | x | x | n | n | x
CCN(c1ccccc1)c1nc(Cl)nc2c1cnn2C | n | n | n | n | 45.6 | x
O=C(Nc1nccs1)OCc1ccccc1 | x | n | 34.3 | n | n | x
N#CCc1nc(-c2cc3ccccc3oc2=O)cs1 | n | n | n | x | x | n
CSc1ncccc1C(=O)OCc1ccc([N+](=O)[O-])cc1 | n | n | n | n | n | n
Cc1nn(-c2ccc(N3CCCCC3)nn2)c(C)c1CCC(=O)Nc1ccc(F)cc1 | n | n | n | n | n | n
COc1ccc2c3c([nH]c2c1)[C@@H](CO)N(C(=O)c1cccc(F)c1)CC31CN(S(=O)(=O)c2cccs2)C1 | x | x | x | x | n | x
SMILES | MITF act | NSD2 HMT inh | Wnt act | miR122 inh | GSIS activator | Dyrk1A ADPGlo
CCn1c(C)nc2cc(C(=O)NN=Cc3ccccc3OC(F)F)ccc21 | 90.4 | n | n | n | n | x
S=C(Nc1cccc(Cl)c1)Nc1cccc2cnccc12 | n | x | x | x | x | n
CCC1CCCCN1S(=O)(=O)c1ccc(NC(=O)C2CC(=O)N(C(C)(C)C)C2)cc1 (centres undefined) | n | n | 33 | n | n | n
C[C@H]1CN([C@@H](C)CO)C(=O)Cc2cc(NS(=O)(=O)c3ccc(Cl)cc3)ccc2O[C@H]1CN(C)Cc1ccc(-c2ccccc2)cc1 | x | x | x | n | n | x
CO[C@H]1CN(C)C(=O)c2ccc(NC(=O)Nc3ccccc3F)cc2OC[C@@H](C)N(C)C[C@@H]1C | x | x | x | n | n | x
CCc1ccc(S(=O)(=O)/N=C2\C=C(NS(=O)(=O)c3ccccc3)C(=O)c3ccccc32)cc1 | n | 127.7 | n | n | n | n
COC(=O)C1CCN(C(=O)/C=C/c2ccc(OC)cc2)CC1 | n | n | 56.7 | n | x | n
COc1ccc(Cl)cc1C(=O)Nc1cccnc1 | x | n | n | n | n | n
COc1ccccc1N=c1oc2cc(O)ccc2cc1C(=O)NCC1CCCO1 (centres undefined) | x | n | x | x | x | n
Cc1cc(C)cc(NC(=O)C2CCCN(c3ncccn3)C2)c1 (centres undefined) | n | n | n | n | n | n
CC1CCC(NC(=O)C2COc3ccccc3O2)CC1 (centres undefined) | n | n | n | x | 57 | n
Cc1cc(NC(=O)c2ccc(Cl)cc2)no1 | 106 | n | n | n | x | n
CC(C)(C)C(=O)[C@@H]1[C@@H]2C(=O)N(C3CCCCC3)C(=O)[C@@H]2[C@H]2c3ccccc3C=CN12 | x | 124.8 | n | n | x | n
Cc1cccc(N2CN=c3s/c(=C\c4ccncc4)c(=O)n3C2)c1 | n | n | x | n | x | n
CC(C)NC(=O)Nc1ccc2c(c1)C(=O)N([C@H](C)CO)C[C@H](C)[C@H](CN(C)S(=O)(=O)c1cn(C)cn1)OCCCC[C@H](C)O2 | x | x | x | n | n | x
O=C(N/N=C/c1ccccc1C(F)(F)F)c1ccc(O)cc1 | 86 | n | n | x | x | n
O=C(N/N=C/c1cccc(F)c1)c1csc2c1CCCC2 | 142 | n | x | u | n | n
CC1Cc2cc(S(=O)(=O)NCCc3ccccc3)ccc2N1C(=O)C1CC1 (centres undefined) | n | n | n | 132.0 | n | x
C[C@@H]1CN([C@H](C)CO)C(=O)c2cc(C3=CCCCC3)cnc2O[C@@H]1CN(C)C(=O)c1cccc(F)c1 | x | x | x | n | n | x
O=[N+]([O-])c1cc(/C=N/N2CCCCC2)ccc1Cl | 99.2 | n | n | x | n | n
O=C(/C=C/c1c(Cl)cccc1Cl)Nc1ccncc1 | 88.5 | n | n | n | x | x
O=C(CN1CCN(Cc2ccc(Cl)cc2)CC1)N/N=C/c1cccc(F)c1 | x | n | 43 | n | x | x
O=C1C(C=Nc2ccccc2)=C(O)c2ccccc21 | n | n | n | n | x | n
O=C(Nc1cc(F)ccc1F)N[C@@H]1CC[C@H](CC(=O)N2CCc3ccccc3C2)O[C@@H]1CO | x | x | x | x | n | x
CN1CCN(C(=O)C[C@@H]2C[C@@H]3c4cc(NC(=O)Nc5ccc(F)cc5)ccc4O[C@@H]3[C@@H](CO)O2)CC1 | x | x | x | n | n | x
SMILES | MITF act | NSD2 HMT inh | Wnt act | miR122 inh | GSIS activator | Dyrk1A ADPGlo
O=C1CC2(CCCC2)CC(=O)N1c1ccccc1 | n | n | n | n | n | n
Cn1c(=O)c2c(nc(N3CCCC3)n2CC(O)CO)n(C)c1=O (centres undefined) | n | n | n | n | x | n
COc1ccc2c3c([nH]c2c1)[C@@H](CO)N(C(=O)C1CCCCC1)CC31CCN(C)CC1 | x | x | x | x | n | x
Cc1cccc(-c2ccc([C@@H]3[C@@H](CO)N4C(=O)CN(C(=O)c5cnccn5)C[C@H]34)cc2)c1 | x | x | x | x | n | x
Cc1cc(C)n2nc(-c3ccc(Br)cc3)cc2n1 | x | n | 45 | n | n | n
O=[N+]([O-])c1cc(C=NN2CCCCCC2)ccc1Cl | n | n | 40.1 | n | x | n
O=C(COc1ccccc1F)Nc1ccc2c(c1)CCC2 | x | n | 43 | n | n | n
COCC(=O)N1C[C@H](C)[C@H](OC)CN(C)C(=O)c2cc(NC(=O)c3cc(C)on3)ccc2OC[C@@H]1C | x | x | x | x | n | x
